We go through 24 compounds from PubChem BioAssay (NCATS).

A number with no mark means an inactive call. Records with an inconclusive call do not appear. Calls of active or inactive are those of the source. Calls follow the shape of the dose curve; as a rule, active = well fitted curve in the direction sought with a large enough effect; inconclusive = small, poorly fitted or top-dose-only effect, or another doubt; inactive = no such curve, though single readings can be large; an effect the other way counts as inactive or inconclusive.

Experiment [1] in a line: Cellular Toxicity (caspase-3) N2a (AID 665).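 Also: compound exposure lasted 16 h at 37 °C before readout.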 An outline of the steps:
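Caspase-3/7 activation measured as luminescence from Caspase-Glo reagent (1 h, room temperature) after 16 h compound exposure of mouse N2a cells. AC50 values from Hill-equation concentration-response, scaled between DMSO and 10 uM staurosporine.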

Experiment [2] is described as follows: Cellular Toxicity (caspase-3) Renal Proximal Tubule (AID 667).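 Also: cells exposed to compound for 16 hours at 37 °C before detection.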 An outline of the steps: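 In qHTS format, rat primary proximal tubule cells seeded at 1000 per well are exposed to compounds for 16 hours at 37 °C. An increase in Caspase-Glo 3/7 luminescence indicates caspase activation.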
Experiment [3] concerns the target Cytochrome P450 3A4 (Homo sapiens) (UniProt P08684). Nature of the experiment: qHTS Assay for Inhibitors and Substrates of Cytochrome P450 3A4 (AID 884). Also: series mostly up to about 57 µM; nearly all actives have a fitted effect of over 50% in size. Put shortly:
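Luminescent readout of luciferin produced by CYP3A4 (20 nM) dealkylation of Luciferin-PPXE, 25 uM (its KM). NADPH-driven reaction ran 60 min at RT after 10 min compound preincubation; data scaled to 57 uM ketoconazole as 100% inhibition.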

Experiment [4] in a line: MultiTox-Fluor Cytotoxicity Assay - LYMP1-001 - Dead Cells (AID 946). Also: potency is read from the fitted curve at half-maximal effect. Put shortly:
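LYMP1-001 lymphoblastoid cells (2500/well) treated 16 h at 37 C. Dead-cell protease cleavage of bis-AAF-R110 read at Ex/Em 485/520. Normalized to DMSO and 15 uM tetraoctylammonium bromide; AC50 from Hill fits.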

Experiment [5] is described as follows: MultiTox-Fluor Cytotoxicity Assay - LYMP1-001 - Live Cells (AID 947).
The nature of experiment [6]: Cell Viability - LYMP1-002 - Assay at 16 hr (AID 948). Also: potency is read from the fitted curve at half-maximal effect. Put shortly: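 Acute cytotoxicity is scored as a concentration-dependent fall in intracellular ATP in a human lymphoblastoid line (LYMP1-002) after 16 hr compound exposure at 37 C, measured by luciferase luminescence.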
A short description of experiment [7]: MultiTox-Fluor Cytotoxicity Assay - LYMP1-002 - Live Cells (AID 955). Also: potency is read from the fitted curve at half-maximal effect. An outline of the steps: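 After 16 h compound exposure at 37 C, live LYMP1-002 lymphoblastoid cells (2500/well) were quantified by cleavage of cell-permeant GF-AFC substrate, read at 405/510 nm after 60 min. Concentration-response fitted with Hill equation for AC50.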
Experiment [8] in a line: MultiTox-Fluor Cytotoxicity Assay - LYMP1-002 - Dead Cells (AID 960). Also: nearly all actives have a fitted effect of over 60% in size. An outline of the steps:
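Dead-cell fluorescence (Ex/Em 485/520) after 16 h compound exposure at 37 C of LYMP1-002 lymphoblastoid cells in complete medium; AC50 by Hill equation, with data scaled between DMSO and 15 uM tetraoctylammonium bromide.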

A short description of experiment [9]: Confirmation and Secondary Assay for Modulators of Hemoglobin Beta Chain Splicing at IVS2 654 locus (AID 910).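 Also: per-well total GFP intensity by laser scanning cytometry after 2-day treatment.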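 Also: potency is read from the fitted curve at half-maximal effect; potency of activators that raise GFP signal by restoring correct splicing.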 Put shortly: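 HeLa cells stably carrying EGFP interrupted by mutant beta-globin IVS2-654 intron (CMV-driven) were treated with compound for 2 days at 37C; corrected splicing was scored as total peak GFP intensity per well (488 nm excitation, 500-520 nm emission).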

The nature of experiment [10]: Confirmation and Secondary Assay for Modulators of Hemoglobin Beta Chain Splicing at IVS2 705 locus (AID 930). Also: potency is read from the fitted curve at half-maximal effect. Put shortly:
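Restored EGFP fluorescence after 2-day compound exposure reports splicing correction in IVS2-705 EGFP reporter HeLa cells; positive control was 500 nM splice-blocking PNA oligo. Signal measured as well total peak GFP intensity (488 nm excitation).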

Experiment [11] addresses Cytochrome P450 3A4 (Homo sapiens) (UniProt P08684). Put plainly: qHTS Assay for Activators of Cytochrome P450 3A4 (AID 885). Also: nearly all actives have a fitted effect of over 65% in size. Put shortly:
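Human CYP3A4 dealkylates Luciferin-PPXE to luciferin, which luciferase detection converts to light. Substrate was at its KM (25uM), buffer 200mM KPO4, reaction 60 min at RT.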
For orientation: Quantitative high-throughput screening tests each substance at several concentrations.

Chain of Cytochrome P450 3A4 (Homo sapiens) (P08684 whole entry, looked up): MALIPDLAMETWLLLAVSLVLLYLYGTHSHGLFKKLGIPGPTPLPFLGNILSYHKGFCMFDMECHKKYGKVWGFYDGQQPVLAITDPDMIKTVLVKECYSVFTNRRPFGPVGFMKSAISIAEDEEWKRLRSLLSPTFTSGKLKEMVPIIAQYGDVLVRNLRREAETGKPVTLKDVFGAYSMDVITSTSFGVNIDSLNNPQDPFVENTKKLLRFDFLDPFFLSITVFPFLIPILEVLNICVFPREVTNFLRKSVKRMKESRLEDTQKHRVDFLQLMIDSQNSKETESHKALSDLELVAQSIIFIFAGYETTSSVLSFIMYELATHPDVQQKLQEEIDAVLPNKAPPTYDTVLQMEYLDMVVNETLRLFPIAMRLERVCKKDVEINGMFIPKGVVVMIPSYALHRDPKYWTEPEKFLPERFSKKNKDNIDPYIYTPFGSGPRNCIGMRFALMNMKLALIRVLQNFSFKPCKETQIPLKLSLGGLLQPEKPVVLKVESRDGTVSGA

In the case of `NCCN`, the compound was classed as inactive in experiment [1], in experiment [2] and in experiment [5]. The Potency result in experiment [3], in experiment [4], in experiment [6], in [7] and in [8] was “inactive” each time.
Regarding `OB(O)O`, the call in experiment [1], in experiment [2] and in experiment [5] was inactive. Also, the Potency result in experiment [3], in experiment [4], in experiment [6] and in experiment [7] was “inactive” in each case.
Regarding `[O-][N+](=Nc1ccccc1)c1ccccc1`, the result in [1], in [2] and in [5] was inactive. Also, the Potency result in experiment [3], in experiment [4], in [6], in [7] and in experiment [8] was “inactive” in each case.
For `Nc1nccs1`, the call in experiment [1], in [2] and in [5] was inactive. The Potency result in experiment [3], in experiment [9], in experiment [10], in experiment [4], in experiment [6] and in [7] was “inactive” each time. For the same compound, the Potency result in experiment [8] was “inactive”.
On to `CCCCC`, for which the compound was called inactive in experiment [1], in experiment [2] and in experiment [5]. Moreover, the Potency result in experiment [3], in [4], in experiment [6], in experiment [7] and in experiment [8] was “inactive” in each case.
As to `CO`, the outcome in [1], in experiment [2] and in [5] was inactive. Further, the Potency entry in [3], in experiment [4], in experiment [6], in experiment [7] and in [8] was “inactive” throughout.
On to `CCCCO`, for which the compound was called inactive in [1], in [2] and in experiment [5]. The Potency entry in experiment [3], in experiment [4], in [6], in experiment [7] and in experiment [8] was “inactive” in each case.
For `CO/N=C(/C(=O)N[C@@H]1C(=O)N2C(C(=O)O)=C(COC(N)=O)CS[C@H]12)c1ccco1`, the compound was called inactive in experiment [1], in experiment [2] and in experiment [5]. Also, the Potency entry in experiment [3], in [4], in experiment [6] and in experiment [7] was “inactive” in each case.
For the compound `ClC(Cl)Cl`, the call in experiment [1], in experiment [2] and in [5] was inactive. The Potency entry in experiment [3], in [4], in experiment [6], in [7] and in experiment [8] was “inactive” in each case.
On to `OCl`, for which the compound was classed as inactive in experiment [1], in [2] and in experiment [5]. Besides, the Potency result in [3], in experiment [4], in experiment [6], in [7] and in experiment [8] was “inactive” each time.
For the compound `CC1=CCC2CC1C2(C)C` (centres undefined), the compound was classed as inactive in [1], in [2] and in experiment [5]. Also, the Potency result in experiment [3], in [4], in experiment [6], in [7] and in experiment [8] was “inactive” each time.
With `CCOC(C)OCC`, the outcome in [1], in experiment [2] and in [5] was inactive. Moreover, the Potency entry in [3], in [4], in experiment [6], in experiment [7] and in experiment [8] was “inactive” throughout.
Consider `Nc1ncnc2c1ncn2[C@H]1CC[C@@H](CO)O1`, for which the outcome in experiment [1], in experiment [2] and in experiment [5] was inactive. In addition, the Potency result in experiment [3], in [9], in experiment [10], in experiment [4], in experiment [6] and in [7] was “inactive” each time. Moreover, the Potency result in experiment [8] is “inactive”.
For `O.O.O.O.O.O.O.O=S(=O)([O-])[O-].[Co+2]`, the outcome in experiment [1], in experiment [2] and in experiment [5] was inactive. The Potency entry in [3], in experiment [4], in [6] and in experiment [7] was “inactive” throughout.
`C[C@H]1O[C@@H](O[C@H]2[C@@H](O)C[C@H](O[C@H]3[C@@H](O)C[C@H](O[C@H]4CC[C@@]5(C)[C@H](CC[C@@H]6[C@@H]5C[C@@H](O)[C@]5(C)[C@@H](C7=CC(=O)OC7)CC[C@]65O)C4)O[C@@H]3C)O[C@@H]2C)C[C@H](O)[C@@H]1O`: the call in experiment [1] and in [2] was inactive. In addition, the Potency entry in experiment [3] is “inactive”. Besides, the Potency in experiment [4] was 0.794 µM (active); in [6], 0.199 µM (active); in [7], 0.501 µM (active).
Consider `Cc1ncc[nH]1`, for which the result in experiment [1], in experiment [2] and in experiment [5] was inactive. The Potency entry in experiment [3], in experiment [4], in [6], in experiment [7] and in experiment [8] was “inactive” throughout.
As to `COC(=O)c1ccccc1O`, the compound was called inactive in experiment [1], in experiment [2] and in experiment [5]. The Potency entry in [3], in experiment [4], in experiment [6], in experiment [7] and in experiment [8] was “inactive” each time.
Turning to `Oc1cccc(O)c1O`, the call in experiment [1], in experiment [2] and in experiment [5] was inactive. For the same compound, the Potency entry in [3], in experiment [4], in [6], in [7] and in [8] was “inactive” in each case.
For `CC[C@H]1OC(=O)[C@H](C)[C@@H](O[C@H]2C[C@@](C)(OC)[C@@H](O)[C@H](C)O2)[C@H](C)[C@@H](O[C@@H]2O[C@H](C)C[C@H](N(C)C)[C@H]2O)[C@](C)(O)C[C@@H](C)CN(C)[C@H](C)[C@@H](O)[C@]1(C)O`, the compound was called inactive in [1], in [2] and in experiment [5]. In addition, the Potency entry in [4], in [6], in [7] and in experiment [8] was “inactive” in each case.
Take `OCc1ccccc1`: the compound was classed as inactive in experiment [1], in experiment [2] and in experiment [5]. Also, the Potency entry in experiment [3], in experiment [4], in experiment [6], in [7] and in [8] was “inactive” throughout.
With `OC[C@H]1O[C@@H]2O[C@H]3[C@H](O)[C@@H](O)[C@@H](O[C@H]4[C@H](O)[C@@H](O)[C@@H](O[C@H]5[C@H](O)[C@@H](O)[C@@H](O[C@H]6[C@H](O)[C@@H](O)[C@@H](O[C@H]7[C@H](O)[C@@H](O)[C@@H](O[C@H]1[C@H](O)[C@H]2O)O[C@@H]7CO)O[C@@H]6CO)O[C@@H]5CO)O[C@@H]4CO)O[C@@H]3CO`, the outcome in experiment [1], in [2] and in experiment [5] was inactive. Moreover, the Potency result in experiment [3], in experiment [4], in experiment [6], in [7] and in experiment [8] was “inactive” throughout.
`Nc1ccc(N=Nc2ccccc2)c(N)n1`: the compound was called inactive in experiment [1], in [2] and in experiment [5]. For the same compound, the Potency result in experiment [11], in experiment [4], in experiment [6], in [7] and in [8] was “inactive” in each case. Also, the Potency in [9] is 15.8 µM (active); in [10], 20 µM (active).
Turning to `O=c1n(CC2CO2)c(=O)n(CC2CO2)c(=O)n1CC1CO1` (centres undefined), the compound was called inactive in experiment [1], in experiment [2] and in experiment [5]. Moreover, the Potency result in experiment [3] is “inactive”. Further, the Potency in experiment [6] was 39.8 µM (active).
Regarding `c1ccc2ccccc2c1`, the outcome in [1], in experiment [2] and in experiment [5] was inactive. Besides, the Potency result in experiment [3], in [4], in experiment [6], in experiment [7] and in experiment [8] was “inactive” each time.
